A short description of test [1]: BSK_LPS_PGE2: BioMAP Diversity Plus: LPS Assay for Prostaglandin E2 (PGE2) Biomarker Activity (AID 2283082).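 On AC50: secreted prostaglandin E2 measured by ELISA in LPS-stimulated co-culture.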 The note with it: primary human HUVEC with PBMC; actives raise or lower the signal. In outline:
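LPS-activated HUVEC/PBMC co-culture; cmpd dosed, 24 h; PGE2 by ELISA; bidirectional fit vs DMSO; SRB (0.1%, TCA-fixed, 560 nm) in parallel plates for overt cytotox.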

Read-out in test [2]: Tissue Factor, F3 (gene 2152)
Description: BSK_LPS_TissueFactor: BioMAP Diversity Plus: LPS Assay for Tissue Factor Biomarker Activity (AID 2283084). Particulars: primary human HUVEC with PBMC; actives raise or lower the signal. The gist of the method: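 Read-out: CD142 ELISA, 24 h. System: LPS-driven human endothelial/PBMC co-culture. Analysis: up- or down-signal fitted against DMSO.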

Read-out in test [3]: Tumor necrosis factor (Homo sapiens) (UniProt P01375)
Nature of the test: BSK_LPS_TNFa: BioMAP Diversity Plus: LPS Assay for Tumour Necrosis Factor alpha (TNFa) Biomarker Activity (AID 2283085). The note with it: primary human HUVEC with PBMC; actives raise or lower the signal. The gist of the method:
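Read-out is ELISA of TNFa in primary human endothelial cell–PBMC co-cultures at 24 h after compound. Activity in either direction was fitted against DMSO.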

Read-out in test [4]: Vascular cell adhesion molecule 1 (VCAM1), VCAM1 (gene 7412)
Nature of the test: BSK_LPS_VCAM1: BioMAP Diversity Plus: LPS Assay for Vascular cell adhesion molecule 1 (VCAM1) Biomarker Activity (AID 2283086). The note with it: primary human HUVEC with PBMC; actives raise or lower the signal. In outline: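 HUVEC + PBMC co-culture, LPS system; compound 24 h; VCAM-1 by ELISA; bidirectional fit vs DMSO control; parallel SRB (0.1%, TCA-fixed, 560 nm) for cytotoxicity.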

Read-out in test [5]: CD40, CD40 (gene 958)
Description: BSK_SAg_CD40: BioMAP Diversity Plus: SAg Assay for CD40 Biomarker Activity (AID 2283088). The note with it: primary human HUVEC with PBMC; actives raise or lower the signal. In outline:
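Endpoint derived by fitting increases or decreases versus DMSO controls. CD40 is detected by fluorescence ELISA in a human vascular co-culture of endothelium and PBMC at 24 h.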

Read-out in test [6]: CD69, CD69 (gene 969)
Nature of the test: BSK_SAg_CD69: BioMAP Diversity Plus: SAg Assay for CD69 Biomarker Activity (AID 2283089).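 On AC50: cell surface CD69 protein quantified by ELISA with fluorescence detection.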 Particulars: primary human HUVEC with PBMC; actives raise or lower the signal. In outline:
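ELISA, fluorescence read-out: CD69 on human umbilical vein endothelial cell + PBMC co-culture, 24 h post-dosing. Gain or loss of signal fitted bidirectionally against DMSO baseline.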

Read-out in test [7]: Monocyte Chemoattractant Protein-1 (MCP1), CCL2 (gene 6347)
Nature of the test: BSK_SAg_MCP1: BioMAP Diversity Plus: SAg Assay for Monocyte Chemoattractant Protein-1 (MCP1) Biomarker Activity (AID 2283090). Particulars: primary human HUVEC with PBMC; actives raise or lower the signal. The gist of the method: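 MCP-1 levels in the endothelial–PBMC SAg co-culture were quantified by ELISA at 24 h post-dosing; both increases and decreases versus DMSO scored. Cytotoxicity monitored by SRB total protein in parallel cultures.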

Read-out in test [8]: E-selectin (Homo sapiens) (UniProt P16581)
Nature of the test: BSK_SAg_Eselectin: BioMAP Diversity Plus: SAg Assay for Eselectin Biomarker Activity (AID 2283091). Particulars: primary human HUVEC with PBMC; actives raise or lower the signal. The gist of the method:
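Endpoint values derive from bidirectional fitting relative to DMSO, using ELISA-measured E-selectin in a human vascular co-culture (umbilical vein endothelium plus PBMC) sampled 24 h after dosing.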

A short description of test [9]: BSK_SAg_PBMCCytotoxicity: PBMC Cytotoxicity Assessment in the BioMAP Diversity Plus: SAg Assay (AID 2283093).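 Further: PBMC viability measured as Alamar Blue reduction fluorescence at 546/580 nm; fitted both ways against DMSO so a hit may be loss or gain of signal.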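 On AC50: PBMC superantigen activated with SEB plus TSST-1 one hour after compound addition.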 Particulars: primary human HUVEC with PBMC. In outline: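 Compound added to 75,000 PBMC/well for 1 h; SEB and TSST-1 then added at 20 ng/mL final each; 90 h incubation; Alamar Blue 6 h; read 546/580 nm ex/em. Activity fitted bidirectionally relative to DMSO baseline.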

Read-out in test [10]: Interleukin-8 (IL8), CXCL8 (gene 3576)
Description: BSK_SAg_IL8: BioMAP Diversity Plus: SAg Assay for Interleukin-8 (IL8) Biomarker Activity (AID 2283094). The note with it: primary human HUVEC with PBMC; actives raise or lower the signal. In outline:
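ELISA read-out of IL-8 in a primary human vascular co-culture (umbilical vein endothelium plus PBMC), taken 24 h after compound addition. Values derive from bidirectional fits against DMSO negative controls.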

The nature of test [11]: BSK_SAg_Proliferation: Cell Proliferation Assessment in the BioMAP Diversity Plus: SAg Assay (AID 2283095).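 Further: relative cell number as total protein by SRB absorbance in sub-confluent culture.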 The note with it: primary human HUVEC with PBMC. In outline:
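Cells (endothelium plus PBMC, human primary) were dosed with chemical, cultured 96 h, fixed in 10% TCA and stained with 0.1% SRB. Absorbance at 560 nm gave relative protein, fitted bidirectionally relative to DMSO.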

Read-out in test [12]: Macrophage colony-stimulating factor (MCSF), CSF1 (gene 1435)
Description: BSK_LPS_MCSF: BioMAP Diversity Plus: LPS Assay for Macrophage colony-stimulating factor (MCSF) Biomarker Activity (AID 2283083). Particulars: primary human HUVEC with PBMC; actives raise or lower the signal. The gist of the method:
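Bidirectional fit versus DMSO of ELISA-measured M-CSF in co-cultured human umbilical vein endothelial cells and PBMC, sampled 24 h after dosing.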

Test [13] can be described thus: BSK_SAg_SRB: Viability Assessment in the BioMAP Diversity Plus: SAg Assay (AID 2283096).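 Further: cells read one day after compound addition; hits may be either gain or loss of signal compared with DMSO.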 Particulars: primary human HUVEC with PBMC. The gist of the method: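 Total protein by sulforhodamine B staining, 24 h after dosing, in HUVEC–PBMC co-culture; DMSO-referenced bidirectional fitting.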
Read-out in test [14]: CD38, CD38 (gene 952)
Description: BSK_SAg_CD38: BioMAP Diversity Plus: SAg Assay for CD38 Biomarker Activity (AID 2283087). Particulars: primary human HUVEC with PBMC; actives raise or lower the signal. In outline:
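Human HUVEC plus PBMC co-culture stimulated with superantigen; CD38 measured by ELISA 24 h after chemical dosing. Fluorescence read-out, bidirectional fit against DMSO; cytotoxicity tracked in parallel by SRB and Alamar Blue.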

The target in test [15] is human CYP19A1, CYP19A1 (gene 1588) (UniProt P11511). Description: NVS_ADME_hCYP19A1: NovaScreen (NVS) CYP450-related Enzyme Activity (ADME) Assay for human CYP19A1 (AID 2283098; active means hit-call score of the fitted dose curve at least 0.9, where 1 is the maximum;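 on AC50: potency for inhibitors seen as loss of fluorescent enzyme signal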). In outline: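 Biochem, cell-free; recombinant enzyme + specific substrate; fluorescence intensity at 0.5 h post-dose; 10 uM duplicate primary, conc. series for actives; acetonitrile = negative control/baseline; positive and negative controls on every plate.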
human CYP19A1, CYP19A1 (gene 1588), sequence (P11511 whole entry, looked up): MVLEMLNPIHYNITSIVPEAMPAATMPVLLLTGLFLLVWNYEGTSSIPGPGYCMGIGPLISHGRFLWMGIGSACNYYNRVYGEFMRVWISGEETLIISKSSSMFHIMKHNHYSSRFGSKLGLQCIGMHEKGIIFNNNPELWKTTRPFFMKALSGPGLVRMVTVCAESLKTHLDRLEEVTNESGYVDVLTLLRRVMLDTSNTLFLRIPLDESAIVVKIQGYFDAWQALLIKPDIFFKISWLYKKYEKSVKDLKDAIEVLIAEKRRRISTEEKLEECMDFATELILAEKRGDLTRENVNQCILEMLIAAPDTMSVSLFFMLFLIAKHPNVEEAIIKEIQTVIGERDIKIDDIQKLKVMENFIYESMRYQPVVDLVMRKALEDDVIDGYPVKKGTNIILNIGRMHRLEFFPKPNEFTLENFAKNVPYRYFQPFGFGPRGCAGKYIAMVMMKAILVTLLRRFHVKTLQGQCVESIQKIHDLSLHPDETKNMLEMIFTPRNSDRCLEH

Test [16] has as its target human CYP2D6, CYP2D6 (gene 1565) (UniProt P10635). Nature of the test: NVS_ADME_hCYP2D6: NovaScreen (NVS) CYP450-related Enzyme Activity (ADME) Assay for human CYP2D6 (AID 2283107; active means hit-call score of the fitted dose curve at least 0.9, where 1 is the maximum). The gist of the method: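 Biochemical fluorescence assay, insect-cell-derived enzyme. Read at 1 h; inhibition taken from loss of signal against acetonitrile. Screened at 10 uM in duplicate, with concentration series for actives.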

Read-out in test [17]: Monokine induced gamma interferon (MIG), CXCL9 (gene 4283)
Nature of the test: BSK_SAg_MIG: BioMAP Diversity Plus: SAg Assay for Monokine induced gamma interferon (MIG) Biomarker Activity (AID 2283092). The note with it: primary human HUVEC with PBMC; actives raise or lower the signal. The gist of the method: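 ELISA readout of MIG/CXCL9; primary human umbilical vein endothelial cells co-cultured with peripheral blood mononuclear cells; 24 h post-dose; gain/loss fit vs DMSO baseline.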

The target of test [18] is human CYP2A6, CYP2A6 (gene 1548) (UniProt P11509). Description: NVS_ADME_hCYP2A6: NovaScreen (NVS) CYP450-related Enzyme Activity (ADME) Assay for human CYP2A6 (AID 2283099; active means hit-call score of the fitted dose curve at least 0.9, where 1 is the maximum). In outline: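 Loss of fluorescence signal relative to acetonitrile vehicle reported CYP2A6 inhibition in a cell-free system using insect-cell-derived enzyme. Readings were taken at 0.5 h; top concentration in follow-up dose series was 20 uM.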
human CYP2A6, CYP2A6 (gene 1548), sequence (P11509 whole entry, looked up): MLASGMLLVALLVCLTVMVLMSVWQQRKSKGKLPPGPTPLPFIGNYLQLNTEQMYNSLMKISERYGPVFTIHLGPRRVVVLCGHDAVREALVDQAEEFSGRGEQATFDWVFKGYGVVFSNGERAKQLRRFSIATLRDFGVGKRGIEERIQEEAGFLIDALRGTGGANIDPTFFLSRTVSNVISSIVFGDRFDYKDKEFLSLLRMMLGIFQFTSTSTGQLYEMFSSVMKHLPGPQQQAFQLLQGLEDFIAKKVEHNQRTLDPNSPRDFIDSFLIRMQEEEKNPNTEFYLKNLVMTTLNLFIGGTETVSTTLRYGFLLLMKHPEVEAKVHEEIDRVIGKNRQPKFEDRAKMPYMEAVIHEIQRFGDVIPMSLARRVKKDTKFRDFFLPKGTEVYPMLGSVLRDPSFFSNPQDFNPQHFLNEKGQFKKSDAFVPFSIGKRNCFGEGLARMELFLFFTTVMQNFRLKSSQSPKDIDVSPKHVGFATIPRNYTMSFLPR

The structures appear in SMILES notation. Inconclusive results are not listed. The source holds several records for some structures; these can differ, active in one and inactive in another. The source made the active and inactive calls. How the source made its calls, unless noted: active means hit-call score of the fitted dose curve at least 0.9, where 1 is the maximum; inactive means score below 0.9.

As a reminder, the AC50 is the midpoint of the concentration-response curve, whichever way the signal moves.

Tumor necrosis factor (Homo sapiens), sequence (P01375 whole entry, looked up): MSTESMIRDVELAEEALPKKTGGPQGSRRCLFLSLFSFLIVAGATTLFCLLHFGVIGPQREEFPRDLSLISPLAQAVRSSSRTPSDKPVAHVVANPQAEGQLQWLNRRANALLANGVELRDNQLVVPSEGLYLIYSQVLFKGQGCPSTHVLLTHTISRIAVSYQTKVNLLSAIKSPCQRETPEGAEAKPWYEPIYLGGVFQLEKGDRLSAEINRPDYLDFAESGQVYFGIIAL
E-selectin (Homo sapiens), sequence (P16581 whole entry, looked up): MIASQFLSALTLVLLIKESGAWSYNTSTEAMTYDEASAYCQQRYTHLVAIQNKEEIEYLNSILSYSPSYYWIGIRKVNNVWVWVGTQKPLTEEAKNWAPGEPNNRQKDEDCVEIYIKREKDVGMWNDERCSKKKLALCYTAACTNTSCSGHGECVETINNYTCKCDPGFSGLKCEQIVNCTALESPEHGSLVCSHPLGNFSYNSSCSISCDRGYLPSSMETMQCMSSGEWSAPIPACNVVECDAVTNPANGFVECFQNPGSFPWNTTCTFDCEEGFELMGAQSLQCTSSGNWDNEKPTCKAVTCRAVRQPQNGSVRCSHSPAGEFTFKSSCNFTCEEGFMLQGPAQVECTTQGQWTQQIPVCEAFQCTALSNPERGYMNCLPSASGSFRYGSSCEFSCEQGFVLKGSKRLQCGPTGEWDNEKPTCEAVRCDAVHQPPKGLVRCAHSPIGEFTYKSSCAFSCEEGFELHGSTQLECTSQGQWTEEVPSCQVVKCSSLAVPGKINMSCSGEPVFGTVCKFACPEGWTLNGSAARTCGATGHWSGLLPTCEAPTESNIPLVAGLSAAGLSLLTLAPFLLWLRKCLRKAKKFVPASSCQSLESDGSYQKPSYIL
human CYP2D6, CYP2D6 (gene 1565), sequence (P10635 whole entry, looked up): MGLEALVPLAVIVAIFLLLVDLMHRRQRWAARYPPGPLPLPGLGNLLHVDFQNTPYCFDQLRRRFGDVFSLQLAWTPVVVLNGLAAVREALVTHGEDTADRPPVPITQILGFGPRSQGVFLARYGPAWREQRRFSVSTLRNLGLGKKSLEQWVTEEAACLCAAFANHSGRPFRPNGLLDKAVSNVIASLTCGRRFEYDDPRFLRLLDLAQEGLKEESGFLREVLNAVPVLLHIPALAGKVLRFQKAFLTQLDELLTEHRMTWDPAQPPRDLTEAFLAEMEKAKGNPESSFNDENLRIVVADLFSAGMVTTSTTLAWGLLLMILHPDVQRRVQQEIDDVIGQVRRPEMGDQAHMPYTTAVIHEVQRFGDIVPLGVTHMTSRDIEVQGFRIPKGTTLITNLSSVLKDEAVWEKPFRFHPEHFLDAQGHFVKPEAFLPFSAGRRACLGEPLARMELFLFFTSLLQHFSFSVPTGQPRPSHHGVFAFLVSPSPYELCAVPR

Take `CC(=O)N1CCN(c2ccc(OC[C@H]3CO[C@](Cn4ccnc4)(c4ccc(Cl)cc4Cl)O3)cc2)CC1`: in test [1], the result was inactive. For the same compound, the AC50 was 33 µM (active) in test [2]; 36.7 µM (active) in test [3]; 28.1 µM (active) in test [4]; 24.1 µM (active) in test [5]; 25.4 µM (active) in test [6]; 30.1 µM (active) in test [7]. In addition, the AC50 in test [8] was 32.4 µM (active); in test [9], 33 µM (active); in [10], 26.5 µM (active); in [11] it was 22.8 µM (active).
With `C[C@]12CC[C@@H]3c4ccc(O)cc4CC[C@H]3[C@@H]1CCC2=O`, the outcome in test [1], in test [12], in test [2], in test [3], in test [4] and in test [5] was inactive. For the same compound, the result in test [6], in test [7], in [8], in test [9], in [10] and in test [11] was inactive. Moreover, the outcome in [13] was inactive.
Turning to `C[C@]12CC[C@@H]3c4ccc(O)cc4CC[C@H]3[C@@H]1CC[C@H]2O`, the outcome in test [1], in test [2], in [3], in test [14], in test [5] and in test [6] was inactive. In addition, the result in [8], in [10] and in [15] was inactive. The AC50 in [12] was 8.61 µM (active); in test [7], 15.4 µM (active); in [11] it was 12.4 µM (active); in test [15], 10 µM (active).
For `Cc1cn([C@H]2C[C@H](N=[N+]=[N-])[C@@H](CO)O2)c(=O)[nH]c1=O`, the outcome in test [1], in test [12], in test [2], in test [3], in [4] and in [5] was inactive. Further, the outcome in [6], in [7], in [8], in test [9], in test [10] and in [11] was inactive.
For the compound `Cc1occc1C(=O)Nc1ccc(C(=O)N2CCC(F)(F)/C(=C\C(=O)N3CCC(N4CCCCC4)CC3)c3ccccc32)cc1`, the outcome in test [1], in test [12], in test [2], in [3], in test [4] and in [5] was inactive. Also, the outcome in test [6], in [7], in [8], in test [10], in test [11] and in [13] was inactive. The AC50 in test [16] is 1.77 µM (active).
As to `CCOC(=O)O[C@H](C)OC(=O)c1ccc2c(c1)cc(C(=O)NC1CCN(C(C)C)CC1)n2Cc1cc(-c2ccc(Cl)s2)on1`, the AC50 was 7.65 µM (active) in [1]; 6.43 µM (active) in [12]; 10.9 µM (active) in test [2]; 10.1 µM (active) in test [3]; 6.25 µM (active) in [4]; 6.99 µM (active) in test [5]. Also, the AC50 in [6] was 6.44 µM (active); in test [7] it was 7.11 µM (active); in test [8], 8.76 µM (active); in test [17] it was 8.05 µM (active); in test [10], 6.18 µM (active); in [11], 2.37 µM (active). In test [18], the compound was classed as inactive.
On to `O=C(O)Cc1cc(I)c(Oc2ccc(O)c(I)c2)c(I)c1`, for which the result in test [1], in [12], in [2], in [4], in [5] and in [6] was inactive. Also, the outcome in test [7], in test [9], in [10] and in test [15] was inactive. Also, the concentration at half-maximal activity (AC50) in [3] is 13 µM (active); in [8], 20 µM (active); in [11], 11.8 µM (active).

The values above are taken from PubChem BioAssay (EPA / NIEHS).
